# From PubChem BioAssay
# Rac1 wt GTP bind – human Rac1 wildtype GTP binding, inhibitors and activators | GST-Rac1 beads, fluorescent GTP binding, flow cytometry; actives lie on both sides; 0 = cold GTP competed, 100 = untreated | GTP binding activity (% of control), % at 10 µM | 0.27% of 190,000 active;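 active = GTP binding activity at least 20 points away from the 100% control level, either lower or higher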
# HRas wt GTP – modulators of GTP binding to human HRas wildtype; P01112; GST-Ras wt beads, Bodipy-FL-GTP binding, flow cytometry; actives lie on both sides; GTP binding activity, % at 10 µM; 0.14% of 190,000 active;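 active = GTP binding activity at least 20% away from the 100% baseline, either lowered as inhibitor or raised as activator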
# Target sequence (P01112 whole entry, looked up): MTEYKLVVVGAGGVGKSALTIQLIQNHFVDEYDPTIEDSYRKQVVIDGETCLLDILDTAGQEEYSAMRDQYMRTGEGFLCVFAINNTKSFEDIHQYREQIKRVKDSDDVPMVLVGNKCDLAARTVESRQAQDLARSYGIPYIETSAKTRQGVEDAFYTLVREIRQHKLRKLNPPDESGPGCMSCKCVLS
# Cdc42 wt GTP – changes GTP binding to wildtype human Cdc42 | AID 761 | GST-Cdc42 beads, Bodipy-GTP binding, flow cytometry; actives lie on both sides | P60953 | 0.2% of 190,000 active | percent activity (GTP binding), % at 10 µM;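 active = percent activity GTP binding at least 20 points away from the 100% baseline, either down as inhibitor or up as activator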;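 note: median bead fluorescence of bound Bodipy-FL-GTP at 100 nM; below 100% means less GTP binding so inhibitor and above means activator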
# Target sequence (P60953 whole entry, looked up): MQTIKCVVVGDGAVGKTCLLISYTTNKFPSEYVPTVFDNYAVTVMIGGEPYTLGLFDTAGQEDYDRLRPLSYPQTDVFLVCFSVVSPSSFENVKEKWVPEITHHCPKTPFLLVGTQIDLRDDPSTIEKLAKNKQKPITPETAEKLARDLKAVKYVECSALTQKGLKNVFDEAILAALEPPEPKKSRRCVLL
# Rab2A wt mod – changes GTP binding to wildtype dog Rab2A, up or down | P61105 | GST-Rab2 wt beads, Bodipy-GTP binding, flow cytometry | GTP binding activity, % at 10 µM | 0.19% of 190,000 active | AID 760;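 active = GTP binding activity at least 20 points away from 100%, either lowered or raised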
# Rac1 act GTP bind – modulators of GTP binding to human Rac1 activated mutant | P63000 | GST-Rac1 activated beads, fluorescent GTP binding, flow cytometry; actives lie on both sides; 100% means binding = to untreated wells | percent activity (GTP binding), % at 10 µM | 0.11% of 190,000 active;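 active = GTP binding at least 20 percentage points away from the 100% baseline, in either direction, so actives lie on both sides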
# Rab7 wt GTP bind – dog Rab7 wildtype GTP binding, inhibitors and activators. GST-Rab7 beads, fluorescent GTP binding, flow cytometry; actives lie on both sides; untreated = 100%, excess cold GTP = 0%. GTP binding activity (percent of control), % at 10 µM. 0.055% of 190,000 active. AID 758;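 active = fluorescent GTP binding to Rab7 beads changed by at least 20 points from the 100% baseline, either direction, mostly lower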;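 note: median green fluorescence of bound Bodipy-FL-GTP per Rab7 bead population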
# Hits are given with their value; – = inactive; [ ] = dose if it differs, or a comment. Most compounds without a hit are left out; they make up all but 0.38% or so of the library.
SMILES,Rac1 wt GTP bind,HRas wt GTP,Cdc42 wt GTP,Rab2A wt mod,Rac1 act GTP bind,Rab7 wt GTP bind
Cc1cccc(-c2nnc3n2N=C(c2ccccc2)CS3)c1,–,–,–,–,–,–
COc1ccc(-c2nnc3n2N=C(C)CS3)cc1OC,–,–,–,–,–,–
Cc1ccc(/C=N/NC(=O)C2CCN(Cc3ccc(F)cc3Cl)CC2)o1,–,–,–,–,–,78.0
COc1ccc(-c2cc(=O)c(C(=O)c3ccc(C)cc3)n[nH]2)cc1,121[activator],–,–,–,–,–
O=C1C(=O)c2ccc(-c3ccccc3)cc2-c2ccccc21,–,–,–,–,–,–
Cc1ccn2c(NCc3ccc4c(c3)OCO4)c(-c3ccc(O)cc3)nc2c1,135[activator],–,145[activator],–,–,–
CCn1cc(C(=O)OCC(=O)c2cc(C)n(-c3ccc(OC(F)F)cc3)c2C)c(=O)c2ccc(C)nc21,74,–,79,76,78,–
O=C(c1ccccc1F)c1cc2c(cc1[N+](=O)[O-])OCCO2,–,–,–,–,–,–
CC(=O)CC(c1ccc([N+](=O)[O-])cc1)c1c(O)c2ccccc2oc1=O (stereo not drawn),–,–,–,–,–,–
Cc1c(NS(=O)(=O)c2ccc3c(c2)n(C)c(=O)n3C)c(=O)n(-c2ccccc2)n1C,–,–,–,–,–,–
CCc1ccc(C(C(=O)NC2CCCC2)N(C(=O)/C=C/C(=O)Nc2cc(C)on2)c2ccccc2C)cc1 (stereo not drawn),–,–,–,–,–,–
Cc1ccc(C(=O)Nc2ccnc(-c3cccnc3)n2)cc1,–,–,–,–,–,–
CN(/N=C/c1cccnc1)C1=NS(=O)(=O)c2ccccc21,69,68,78,70,–,–
O=C(Nc1cccc(O)c1)c1ccccc1,–,–,–,–,–,–
CCC(/C=N/NC(=O)CCCCC(=O)N/N=C/C(CC)CC)CC,–,–,–,–,–,–
Cc1ccc(NC(=S)NNC(=O)c2c(Cl)c(C)nn2C)cc1,–,–,–,–,–,–
Cc1cc(C)c(C)c(OCCCN(C)C)c1,–,–,–,–,–,–
O=c1cc(CSc2ccc(S(=O)(=O)N3CCCCC3)cn2)nc2sccn12,–,–,–,–,–,–
CCn1c(SCC(=O)O)nnc1-c1cc2c(C)nn(-c3ccccc3)c2s1,79,–,–,–,–,–
Cc1ccc(O)c(N=Cc2cc(Cc3ccccc3)cc([N+](=O)[O-])c2O)c1,77,–,76,74,68,79
O=C(O)C1=C[C@H](c2ccc(C(F)(F)F)cc2)C[C@H](OCc2ccc(CO)cc2)O1,77,–,74,76,76,–
COc1ccc(S(=O)(=O)Cc2ccc(C(=O)N3CCN(c4cc(Cl)ccc4C)CC3)o2)cc1,76,–,74,72,76,77
Cc1ccc(S(=O)(=O)N2CCC(=O)N(C(COCc3cccc(C(F)(F)F)c3)Cc3ccccc3)CC2)cc1 (stereo not drawn),–,–,–,–,–,–
CCOc1cccc(-c2nn3c(-c4ccco4)nnc3s2)c1,–,–,–,78,–,–
CCn1c(O)c(/C=C/C=C/C=Nc2ccccc2)sc1=S,–,–,–,–,–,–
SMILES,Rac1 wt GTP bind,HRas wt GTP,Cdc42 wt GTP,Rab2A wt mod,Rac1 act GTP bind,Rab7 wt GTP bind
Cc1nc2cccc(C)n2c(=O)c1Cl,120[activator],–,–,–,–,–
Cc1nnc(NC(=O)CSc2ccc3nnc(-c4ccccn4)n3n2)s1,–,–,–,–,–,–
CC(=O)c1sc(NC(=O)CCCOc2ccc(Cl)cc2)nc1C,–,–,–,–,–,–
Nc1[nH]n2c(=O)c3c(nc2c1N=Nc1ccc(Cl)cc1)CCCC3,74,–,–,–,–,–
CN(CCc1cnn(C)c1)Cc1cn[nH]c1-c1ccc(-c2ccccc2)cc1,–,–,–,–,–,–
COc1cccc(-c2nnc3sc(-c4ccco4)nn23)c1,–,–,–,–,–,–
CN(NC(=O)CN1C(=O)c2ccccc2C1=O)C1=NS(=O)(=O)c2ccccc21,–,–,–,–,–,–
CCOC(=O)c1c(NC(=O)C(=O)N/N=C/c2ccc(O)c(OC)c2)sc2c1CCCCC2,–,–,61,–,–,–
OCCNc1ncnc2c1sc1nc(N3CCOCC3)c3c(c12)CCC3,–,–,–,–,–,–
COc1cc(NC(=O)c2cccs2)c(OC)cc1NC(=O)CCC(=O)Nc1ccc2ncccc2c1,74,72,71,71,–,–
Cc1nn(-c2ccccc2)c2sc(-c3nnc(SCC(=O)O)o3)cc12,–,–,–,–,–,–
COc1ccccc1N(CCN1C(=O)c2cccc3cccc(c23)C1=O)C(=O)c1ccncc1,–,–,–,–,–,–
NS(=O)(=O)c1ccc(N2N=C(c3ccccc3)CC2c2ccccc2)cc1 (stereo not drawn),–,–,71,–,–,–
CCCc1cc(NCC2CCCO2)n2c(nc3ccccc32)c1C#N (stereo not drawn),–,–,–,–,–,–
CC(C)(C)OC(=O)N[C@@H](Cc1ccccc1)c1nnc(S(=O)(=O)Cc2cccc(F)c2)o1,–,–,–,–,–,79
COc1cc(Cl)cc(C(=O)O)c1OCC(=O)O,–,–,–,–,–,–
C1COCCNCCOCCOCCOCCN1,–,–,–,–,–,–
O=C(CSc1nccn1Cc1ccccc1)Nc1nccs1,–,–,–,–,–,–
CC(C)Cc1csc(NC(=O)c2ccccc2Cl)c1C(=O)O,79,–,78,–,–,–
Nc1c(S(=O)(=O)c2cccs2)c2nc3ccccc3nc2n1/N=C/c1cccc(O)c1,64,47,45,46,64,73
C=C(C)COc1ccc(-c2n[nH]c(C)c2-c2ccc(Br)cc2)c(O)c1,79,–,–,–,–,–
COc1ccccc1CN(Cc1nc2ccccc2c(=O)[nH]1)C(=O)Nc1cccc(C)c1,–,–,–,–,–,–
C/C(=N\NC(=O)c1c[nH]c2ccccc12)c1ccc(C)o1,79,–,–,–,–,–
O=C(NC(=S)NCCN1CCOCC1)c1ccccc1Br,–,–,–,–,–,–
COc1ccc(Cn2cc(F)c(=O)n(CCC(C)C)c2=O)cc1[N+](=O)[O-],–,–,–,–,–,–
COc1ccc(/C=C2\SC(=S)N(CCCC(=O)NNC(=O)c3ccccc3O)C2=O)cc1,79,–,78,–,–,–
